# Test results as given in PubChem BioAssay (NCI).
# About 83,000 compounds went through this panel and 20% of them were active in at least one assay; those are over-represented in the sample as a whole.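 Assay: single dose, 48 h. Readout: percent growth (0 = no net growth; negative = cell death). Active: <10.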 Unmarked numbers belong to inactive results. Active and inactive are the calls of the source.
# System: SK-MEL-5 melanoma
# Test: NCI-60 one-dose screen, 48 h (100 = growth as untreated, 0 = no growth, -100 = all killed)
# Conditions: 10 µM unless noted
# Protocol: Growth inhibition of the SK-MEL-5 human tumor cell line is measured as a screen for anti-cancer activity. Cells are grown in 96 well plates and exposed to the test compound for 48 hours. Compounds are tested at a single concentration, which is 10^-5 M for most compounds. The reported endpoint is percent growth (GI% or GIPRCNT), where numbers from 0 - 100% represent growth inhibition, and numbers from -100% - 0 represent cell death. For example, a value of 40 represents 60% growth inhibition. A value of 0 means no net growth occurred over the course of the experiment. A value of -40 indicates 40% of cells at the beginning of the experiment died by the end of the experiment. A value of -100 means all cells are dead at the end of the experiment.
# NCI-60 Human Tumor Cell Lines Screen was performed using the standard one-dose NCI protocol, which is described in more detail at https://dtp.cancer.gov/discovery_development/nci-60/default.htm.
# Compounds with GIPRCNT values below 10 were considered active. Activity score was based on GIPRCNT using the following formula: […]
# Score is 0 for GIPRCNT values of 100 or above, 50 for GIPRCNT values of 0, and 100 for GIPRCNT values of -100.
row,Compound,growth
1,COC(=O)c1c2c(c(C)[n+]([O-])c1C)C(=O)C(NCc1ccc(Cl)cc1)=CC2=O,29.9%
2,COC(=O)/C=C1/SC(=Nc2ccc(C)cc2)N(CCc2c[nH]c3ccc(O)cc23)C1=O,50.5%
3,COc1cc(-c2csc(NC(=O)c3cc(-n4cnc(C)c4)cc(C(F)(F)F)c3)n2)cc(OC)c1OC,51%
4,CCNc1nc(-c2ccc(Cl)c(OC)c2)c(-c2ccnc(NCCCNS(=O)(=O)c3ccc(Cl)cc3)n2)s1,48.2%
5,CN1CCN(C(=O)c2ccc(NC(=O)Nc3ccc(-c4nc(N5CCOCC5)c5cccn5n4)cc3)cc2)CC1,-61.6% (active)
6,O=C(Cn1c2c(c3ccccc31)CCCC2)Nc1ccc(-c2nc3ccccc3s2)cc1,93.6%
7,O=C(O)CCCN1C(=O)/C(=C/C(Cl)=C/c2ccccc2)SC1=S,38.4%
8,CS(=O)(=O)c1cccc(-c2c(-c3cccc(OS(N)(=O)=O)c3)nc3sccn23)c1,96.6%
9,COc1ccc(/C=C2\COc3ccc(O)cc3C2=O)c(OC)c1OC,89.9%
10,N#Cc1c(NC(=O)c2ccccc2)sc2c1CCC(=O)C2,-75.8% (active)
11,O=C(O)CNC1=C(Cl)C(=O)c2ccccc2C1=O,112%
12,Cn1c(=O)c2c(nc(NC3=NS(=O)(=O)c4ccccc43)n2CC(=O)N2CCc3ccccc32)n(C)c1=O,101%
13,Oc1c(Cl)cc(Cl)c2ccc(Cn3cc(-c4cc(C(F)(F)F)cc(C(F)(F)F)c4)nn3)nc12,92.6%
14,CC(C)CCC[C@@H](C)[C@H]1CC[C@H]2[C@@H]3CC=C4C[C@@H](C(C(=O)O)C(=O)O)CC[C@]4(C)[C@H]3CC[C@]12C,-96% (active)
15,COc1ccc2[nH]cc(C(c3cc(F)cc(F)c3)c3c[nH]c4ccc(OC)cc34)c2c1,91.7%
16,O=c1oc2ccccc2cc1C1=NN=C(SCc2ccccc2)SC1,100%
17,Cn1cccc1C(=O)C1C(c2cccc([N+](=O)[O-])c2)C2C3CCCCC3CN2C12C(=O)Nc1ccc(Cl)cc12 (stereo not given),64.5%
18,Nc1ncnc2c1N=C(c1ccc(Cl)cc1)CC(c1ccc3c(c1)OCO3)N2 (stereo not given),98%
19,CO[C@H]1/C=C(/C)CCC[C@H](C)[C@H](O)[C@@H](C)C(=O)C(C)(C)[C@@H](O)CC(=O)O[C@@H]1/C(C)=C/c1csc(C)n1,20.6%
20,CNC(=O)c1c(NC(=O)c2ccc(C(F)(F)F)cc2)sc2c1CCC(=O)C2,-71.6% (active)

row,Compound,growth
1,CC(=O)Nc1nc2ccc(NS(=O)(=O)c3cccc4c(N(C)C)cccc34)cc2[nH]1,21.5%
2,O=C(c1cc2ccccc2o1)c1nn(-c2ccccc2)/c(=N/N=Cc2cn(-c3ccccc3)nc2-c2cc3ccccc3oc2=O)s1,102%
3,N#CC1CCc2c(c(-c3cn[nH]c3C(F)(F)F)nc3c(F)cc4[nH]ncc4c23)C1 (stereo not given),6.54% (active)
4,Cc1ccc(-c2cc(-c3ccc(Cl)cc3)nc(NC(=O)c3cccnc3)n2)cc1,93.6%
5,CC(C)(C)[Si](C)(C)O[C@H]1C(=O)C=CN2CC=C[C@@H]12,106% [100 µM]
6,Oc1c(Cl)cc(Cl)cc1/C=N/Nc1nnc(N/N=C/c2cc(Cl)cc(Cl)c2O)c2ccccc12,-46.8% (active)
7,CCCCCCNC(=O)Oc1ccc(/C(=C(/C)Cc2ccc(OC)cc2)c2ccc(OCCCN(C)C)cc2)cc1,6.74% (active)
8,CCCCC(=O)c1ccco1,98.8%
9,N#C/C(=C/c1ccc([N+](=O)[O-])cc1)n1nnc2cc(F)c(F)cc21,88.6%
10,COc1ccc(/C=C2\COc3ccc(O)c(O)c3C2=O)cc1,-1.8% (active)
11,COC(=O)c1c2c(c[n+]([O-])c1C)C(=O)C(NCc1ccccc1)=CC2=O,-97% (active)
12,CC(=O)N(N=Nc1ccccc1)c1cccc2ccccc12,84.3%
13,CN(C)c1ccc(Nc2cc(-c3cccc(OC(F)(F)F)c3)nc3ccc(N4CCCC4)cc23)cc1,96.3%
14,S=C(Nc1ccc(-c2nc(N3CCOCC3)c3cccn3n2)cc1)Nc1cccnc1,58.2%
15,Fc1ccc(-c2nn(-c3ccccc3)cc2-c2nc3ccccc3o2)cc1,57.9%
16,COc1cccc(/C=C/C(=O)c2cc3c(N)c(C(=O)Nc4ccccc4)sc3nc2C)c1,34.8%
17,CC(=O)OC[C@]12CCC(C)(C)C[C@H]1[C@@]1(O)[C@H](O)C[C@@H]3[C@@]4(C)CCCNC(C)(C)[C@@H]4CC[C@@]3(C)[C@]1(C)CC2,99.9%
18,CCN(CC)CCOc1ccc(-c2c(-c3ccccc3)c(=O)oc3ccccc23)cc1,71.6%
19,O=C(CSc1nnc2n1S(=O)(=O)c1ccccc1N2c1ccccc1)Nc1nc2ccc(F)cc2s1,87.7%
20,Cc1ccc(-c2csc(NC(=O)CN3CCN(c4cc5c(cc4F)c(=O)c(C(=O)O)cn5C4CC4)CC3)n2)cc1,-26.4% (active)
